These results are taken from PubChem BioAssay (NCI).

The panel holds about 79,000 compounds, 15% with a hit somewhere; the sample as a whole holds those more often. Unmarked numbers belong to inactive results. Active and inactive are the calls of the source. Cut-off read from the data, not from the text of the source: active = growth inhibition above about 70%; inactive = the rest.

Test [1] can be described thus: NCI Yeast Anticancer Drug Screen. Data for the rad50 strain (AID 155).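 Note: 0% = growth of vehicle-only cultures of the same strain.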 To be noted: S. cerevisiae rad50 strain growth inhibition, stronger effect = higher value. The gist of the method:
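Cells are treated with compound, grown, and their growth is then scored against vehicle-only cultures of the same repair-deficient yeast strain.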

Test [2] in a line: NCI Yeast Anticancer Drug Screen. Data for the mec2-1 strain (AID 157). To be noted: S. cerevisiae mec2-1 strain, stronger effect = higher value. In a few lines: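 Mutant yeast (mec2-1) grown with compound; growth inhibition relative to vehicle control reported.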
A short description of test [3]: NCI Yeast Anticancer Drug Screen. Data for the sgs1 mgt1 strain (AID 161).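 Note: 0% = growth of cultures given vehicle only.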 To be noted: S. cerevisiae sgs1 mgt1 strain, stronger effect = higher value. In a few lines: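 Growth of a repair-deficient yeast mutant was monitored after compound treatment and expressed as inhibition relative to vehicle-treated cultures.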
Test [4] is described as follows: NCI Yeast Anticancer Drug Screen. Data for the cln2 rad14 strain (AID 165).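 Note: 0% = growth equal to vehicle treated cultures.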 To be noted: S. cerevisiae cln2 rad14 strain, stronger effect = higher value. The gist of the method:
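Readout is yeast growth inhibition versus vehicle-treated controls, using a strain with cln2 and rad14 alterations exposed to compound.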

Test [5] is described as follows: NCI Yeast Anticancer Drug Screen. Data for the bub3 strain (AID 167). To be noted: S. cerevisiae bub3 mutant strain, stronger effect = higher value. The gist of the method:
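Part of a panel of yeast mutants defective in DNA damage repair or cell cycle regulation. Each strain is grown with compound, and inhibition is calculated relative to solvent-treated cultures.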

Test [6] in a line: NCI Yeast Anticancer Drug Screen. Data for the mlh1 rad18 strain (AID 175). To be noted: S. cerevisiae mlh1 rad18 strain growth inhibition, stronger effect = higher value. The gist of the method:
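Genetically defined yeast (DNA repair-deficient) exposed to compounds; growth inhibition determined relative to vehicle.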

Setting [7] is: at 5.0 µM (retest, dose inferred, filed as 0.5).
Setting [8] is: at 50.0 µM (retest, dose inferred, filed as 5.0).

Turning to `Cn1c2c(c3nc(N)nc(N)c3c1=O)CCc1ccccc1-2`, the growth inhibition in test [1] (setting [7]) is 6%; in test [1] (setting [8]), 21%; in test [1] (at 50.0 µM), 72.8% (active); in test [2] (setting [7]), 0%; in test [2] (setting [8]), 31%; in test [2] (at 50.0 µM), 26.3%. The growth inhibition was 8% in test [3] (setting [7]); 39% in test [3] (setting [8]); 69.5% in test [3] (at 50.0 µM); -2% in test [4] (setting [7]); 37% in test [4] (setting [8]); 42.8% in test [4] (at 50.0 µM). The growth inhibition in test [5] (setting [7]) was -1%; in test [5] (setting [8]) it was 39%; in test [5] (at 50.0 µM) it was 68.5%; in test [6] (setting [7]), 0%; in test [6] (setting [8]), 36%; in test [6] (at 50.0 µM), 44.4%.
`CC/C(Cl)=N\OC(=O)Nc1ccc(F)c(Cl)c1`: the growth inhibition is -8% in test [1] (setting [7]); 98% (active) in test [1] (setting [8]); 58.5% in test [1] (at 50.0 µM); 5% in test [2] (setting [7]); 96% (active) in test [2] (setting [8]); 84.4% (active) in test [2] (at 50.0 µM). For the same compound, the growth inhibition in test [3] (setting [7]) was 36%; in test [3] (setting [8]), 99% (active); in test [3] (at 50.0 µM) it was 83.7% (active); in test [4] (setting [7]), 31%; in test [4] (setting [8]), 75% (active); in test [4] (at 50.0 µM), 51%. In addition, the growth inhibition is 5% in test [5] (setting [7]); 92% (active) in test [5] (setting [8]); 78.2% (active) in test [5] (at 50.0 µM); -8% in test [6] (setting [7]); 94% (active) in test [6] (setting [8]); 69.3% in test [6] (at 50.0 µM).
On to `c1ccc(SSc2ccccc2)cc1`, for which the growth inhibition is -6% in test [1] (setting [7]); 64% in test [1] (setting [8]); 47.3% in test [1] (at 50.0 µM); -38% in test [2] (setting [7]); 18% in test [2] (setting [8]); 20.7% in test [2] (at 50.0 µM). The growth inhibition in test [3] (setting [7]) is 0%; in test [3] (setting [8]), 25%; in test [3] (at 50.0 µM), 77% (active); in test [4] (setting [7]) it was 1%; in test [4] (setting [8]) it was 3%; in test [4] (at 50.0 µM), 18.9%. Also, the growth inhibition in test [5] (setting [7]) was 38%; in test [5] (setting [8]), 20%; in test [5] (at 50.0 µM), 26.7%; in test [6] (setting [7]) it was -2%; in test [6] (setting [8]) it was 50%; in test [6] (at 50.0 µM) it was 87.7% (active).
`CCCCCCCCN(CCCCCCCC)C(=O)C(C)O` (stereo not given): the growth inhibition in test [1] (setting [7]) was 14%; in test [1] (setting [8]) it was 98% (active); in test [1] (at 50.0 µM) it was 98.7% (active); in test [2] (setting [7]) it was -2%; in test [2] (setting [8]), 98% (active); in test [2] (at 50.0 µM) it was 89.2% (active). For the same compound, the growth inhibition was 20% in test [3] (setting [7]); 99% (active) in test [3] (setting [8]); 97.7% (active) in test [3] (at 50.0 µM); 9% in test [4] (setting [7]); 97% (active) in test [4] (setting [8]); 81.7% (active) in test [4] (at 50.0 µM). The growth inhibition in test [5] (setting [7]) was 6%; in test [5] (setting [8]) it was 99% (active); in test [5] (at 50.0 µM), 97.5% (active); in test [6] (setting [7]), 27%; in test [6] (setting [8]), 98% (active); in test [6] (at 50.0 µM), 94% (active).
As for `CC1(c2ccccc2)NC(=O)N(CC(=O)N(c2ccccc2)c2ccccc2)C1=O` (stereo not given), the growth inhibition in test [1] (setting [7]) was 12%; in test [1] (setting [8]), 28%; in test [1] (at 50.0 µM) it was 49.4%; in test [2] (setting [7]), 15%; in test [2] (setting [8]) it was 33%; in test [2] (at 50.0 µM), 23.6%. In addition, the growth inhibition in test [3] (setting [7]) was 9%; in test [3] (setting [8]) it was 30%; in test [3] (at 50.0 µM), 33.5%; in test [4] (setting [7]), 14%; in test [4] (setting [8]), 55%; in test [4] (at 50.0 µM), 40.5%. Besides, the growth inhibition in test [5] (setting [7]) was 8%; in test [5] (setting [8]), 38%; in test [5] (at 50.0 µM) it was 33.7%; in test [6] (setting [7]), 12%; in test [6] (setting [8]), 39%; in test [6] (at 50.0 µM), 52.1%.
Regarding `CC(=O)N1OC2(C)c3ccccc3C1(C)c1ccccc12`, the growth inhibition in test [1] (setting [7]) is 99% (active); in test [1] (setting [8]), 94% (active); in test [1] (at 50.0 µM), 99.2% (active); in test [2] (setting [7]), 99% (active); in test [2] (setting [8]) it was 97% (active); in test [2] (at 50.0 µM) it was 99.4% (active). The growth inhibition in test [3] (setting [7]) was 99% (active); in test [3] (setting [8]) it was 96% (active); in test [3] (at 50.0 µM), 97.9% (active); in test [4] (setting [7]) it was 98% (active); in test [4] (setting [8]) it was 95% (active); in test [4] (at 50.0 µM), 99.2% (active). In addition, the growth inhibition in test [5] (setting [7]) was 99% (active); in test [5] (setting [8]), 96% (active); in test [5] (at 50.0 µM) it was 99.4% (active); in test [6] (setting [7]) it was 99% (active); in test [6] (setting [8]), 95% (active); in test [6] (at 50.0 µM), 99.1% (active).
For `C[n+]1c(/C=C/c2ccccc2Cl)ccc2ccccc21`, the growth inhibition in test [1] (setting [7]) is -3%; in test [1] (setting [8]), 37%; in test [1] (at 50.0 µM), 98.7% (active); in test [2] (setting [7]) it was 2%; in test [2] (setting [8]), 80% (active); in test [2] (at 50.0 µM), 99% (active). Also, the growth inhibition was -8% in test [3] (setting [7]); 35% in test [3] (setting [8]); 99.2% (active) in test [3] (at 50.0 µM); 0% in test [4] (setting [7]); 34% in test [4] (setting [8]); 98.5% (active) in test [4] (at 50.0 µM). For the same compound, the growth inhibition in test [5] (setting [7]) was -5%; in test [5] (setting [8]) it was 33%; in test [5] (at 50.0 µM) it was 98.8% (active); in test [6] (setting [7]), -8%; in test [6] (setting [8]), 48%; in test [6] (at 50.0 µM), 98.8% (active).
In the case of `CNc1ccc(C(=O)NC(CCCCNC(=O)OCc2ccccc2)C(=O)OC)cc1` (stereo not given), the growth inhibition in test [1] (setting [7]) was -3%; in test [1] (setting [8]), -1%; in test [1] (at 50.0 µM), 93.8% (active); in test [2] (setting [7]), 1%; in test [2] (setting [8]), 10%; in test [2] (at 50.0 µM) it was 95% (active). The growth inhibition in test [3] (setting [7]) is -18%; in test [3] (setting [8]), -17%; in test [3] (at 50.0 µM), 97.9% (active); in test [4] (setting [7]), -5%; in test [4] (setting [8]) it was 2%; in test [4] (at 50.0 µM), 58.1%. Moreover, the growth inhibition in test [5] (setting [7]) is -4%; in test [5] (setting [8]) it was 0%; in test [5] (at 50.0 µM), 95.6% (active); in test [6] (setting [7]), 2%; in test [6] (setting [8]), -9%; in test [6] (at 50.0 µM), 98.6% (active).
Turning to `O=C1c2ccccc2C(=O)c2c(NCCNCCO)ccc(O)c21`, the growth inhibition is 37% in test [1] (setting [7]); 93% (active) in test [1] (setting [8]); 85% (active) in test [1] (at 50.0 µM); 19% in test [2] (setting [7]); 94% (active) in test [2] (setting [8]); 84.7% (active) in test [2] (at 50.0 µM). In addition, the growth inhibition in test [3] (setting [7]) was 51%; in test [3] (setting [8]), 91% (active); in test [3] (at 50.0 µM), 86.5% (active); in test [4] (setting [7]) it was 53%; in test [4] (setting [8]), 60%; in test [4] (at 50.0 µM) it was 49.7%. In addition, the growth inhibition was 44% in test [5] (setting [7]); 86% (active) in test [5] (setting [8]); 85.3% (active) in test [5] (at 50.0 µM); 24% in test [6] (setting [7]); 88% (active) in test [6] (setting [8]); 85.8% (active) in test [6] (at 50.0 µM).
`CCOC(=O)C1=C(c2ccccc2)OC(N)=C(C#N)C1c1ccc(C)cc1` (stereo not given): the growth inhibition in test [1] (setting [7]) is 4%; in test [1] (setting [8]), 25%; in test [1] (at 50.0 µM), 77.1% (active); in test [2] (setting [7]) it was 0%; in test [2] (setting [8]), 66%; in test [2] (at 50.0 µM) it was 89.5% (active). Besides, the growth inhibition in test [3] (setting [7]) is 10%; in test [3] (setting [8]) it was 64%; in test [3] (at 50.0 µM) it was 92.5% (active); in test [4] (setting [7]), -4%; in test [4] (setting [8]), 29%; in test [4] (at 50.0 µM) it was 89% (active). Besides, the growth inhibition is 1% in test [5] (setting [7]); 50% in test [5] (setting [8]); 80.1% (active) in test [5] (at 50.0 µM); -2% in test [6] (setting [7]); 65% in test [6] (setting [8]); 85.9% (active) in test [6] (at 50.0 µM).
